# Measurements reported in PubChem BioAssay (NCI).
# This is part of a sample that, as a whole, favours compounds with a hit. Of some 83,000 tested, about 20% had one in any assay.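 For each line, cells grew in 96-well plates with the test compound present at a single concentration for 48 hours.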 A number with no mark means an inactive call. Calls of active or inactive are those of the source. Rule for the calls: active = growth percent below 10; inactive = the rest.
# Legend:
# Assay in all cases: NCI-60 one-dose screen, 48 h (100 = growth as untreated, 0 = no growth, -100 = all killed)
# Conditions in all cases: 10 µM unless noted
# DU-145 prostate = test system: DU-145 prostate
# K-562 leukemia = test system: K-562 leukemia
# MALME-3M melanoma = test system: MALME-3M melanoma
# MDA-MB-231 breast = test system: MDA-MB-231 breast
# RXF 393 renal = test system: RXF 393 renal
# SF-268 CNS = test system: SF-268 CNS
# SF-295 CNS = test system: SF-295 CNS
# SF-539 CNS = test system: SF-539 CNS
# UACC-257 melanoma = test system: UACC-257 melanoma
# M14 melanoma = test system: M14 melanoma
# HCT-15 colon = test system: HCT-15 colon
# HT29 colon = test system: HT29 colon
# SNB-75 CNS = test system: SNB-75 CNS
# SNB-19 CNS = test system: SNB-19 CNS
# U251 CNS = test system: U251 CNS
# PC-3 prostate = test system: PC-3 prostate
# SK-MEL-5 melanoma = test system: SK-MEL-5 melanoma
# UACC-62 melanoma = test system: UACC-62 melanoma
# LOX IMVI melanoma = test system: LOX IMVI melanoma
# SK-MEL-28 melanoma = test system: SK-MEL-28 melanoma
Compound,growth (DU-145 prostate),growth (K-562 leukemia),growth (MALME-3M melanoma),growth (MDA-MB-231 breast),growth (RXF 393 renal),growth (SF-268 CNS),growth (SF-295 CNS),growth (SF-539 CNS),growth (UACC-257 melanoma),growth (M14 melanoma),growth (HCT-15 colon),growth (HT29 colon),growth (SNB-75 CNS),growth (SNB-19 CNS),growth (U251 CNS),growth (PC-3 prostate),growth (SK-MEL-5 melanoma),growth (UACC-62 melanoma),growth (LOX IMVI melanoma),growth (SK-MEL-28 melanoma)
C[C@@H]1C[C@H]2C(=O)O[C@@H](C)[C@H](NC(=O)[C@H](Cc3cc(F)cc(F)c3)NC(=O)Nc3ccc(Cl)cc3F)C(=O)N3C[C@H](O)C[C@H]3C(=O)N3CCN(C)C[C@H]3C(=O)N[C@@H](C)C(=O)N2C1,41.3%,27.7%,45.4%,27.9%,88.1%,29.1%,38.9%,51.3%,19.8%,72.9%,107%,32.5%,22.8%,20.3%,21.1%,18.1%,64.6%,31.1%,43.4%,–
C=CCCC1(C)NC(=O)NC1=O (stereo not drawn),102%,83.3%,111%,101%,121%,98%,95.7%,104%,104%,98.1%,105%,93.2%,89.3%,99.6%,103%,86.5%,104%,99.2%,93.7%,–
CCN(CC)CCCC(C)Nc1ccnc2cc(Cl)c(SCc3ccccc3)cc12 (stereo not drawn),25.4%,-51.1% (active),-77.3% (active),-78.5% (active),-91.1% (active),-66.3% (active),-81.7% (active),-89.5% (active),-79.2% (active),-88.2% (active),-68.8% (active),-56.4% (active),-86.2% (active),-34.9% (active),-54.3% (active),-7.16% (active),-94.9% (active),-90.8% (active),-90.9% (active),–
O=C(N=c1n(-c2ccccc2)nc2n1CCN2C1=NCCN1C(=O)c1ccc(Cl)cc1)c1ccc(Cl)cc1,92.2%,47.1%,91.2%,82.4%,48.6%,72.9%,86.2%,80.2%,103%,62.5%,57%,59.7%,68.8%,85.8%,72.8%,47.5%,70.9%,73.6%,86.6%,–
COc1cc2c(c(OC)c1OC)-c1cc(I)c(O)cc1[C@@H](NC(C)=O)CC2,16.9%,25.6%,80.2%,7.04% (active),37.7%,8.91% (active),22.4%,-27.8% (active),61.9%,14.4%,4.21% (active),10.8%,28%,14.1%,7.36% (active),28.8%,-15.2% (active),17.8%,24.4%,–
C[C@H]1[C@H](C)CC[C@]2(C(=O)O)CC[C@]3(C)C(=CC[C@@H]4[C@@]5(C)C/C(=C/c6cccnc6)[C@H](O)C(C)(C)[C@@H]5CC[C@]43C)[C@H]12,5% [100 µM] (active),13.3% [100 µM],-24.2% [100 µM] (active),-17.6% [100 µM] (active),-13.3% [100 µM] (active),21.8% [100 µM],-27.3% [100 µM] (active),-42.1% [100 µM] (active),0.776% [100 µM] (active),1.69% [100 µM] (active),2.04% [100 µM] (active),-72.1% [100 µM] (active),-3.83% [100 µM] (active),3.05% [100 µM] (active),-57.2% [100 µM] (active),17.4% [100 µM],-64.4% [100 µM] (active),-70.3% [100 µM] (active),-91.8% [100 µM] (active),–
Cc1cccc(C[C@H](NC(=O)Nc2ccc(Cl)cc2F)C(=O)N[C@@H]2C(=O)N3C[C@H](O)C[C@H]3C(=O)N3CCCC[C@H]3C(=O)N[C@@H](C)C(=O)N3C[C@H](C)C[C@H]3C(=O)O[C@H]2C)c1,15.1%,12.5%,7.7% (active),-32.6% (active),-18.1% (active),11.6%,-21.3% (active),7.42% (active),14.9%,3.02% (active),27.9%,-10.5% (active),4.64% (active),16.2%,16.4%,7.99% (active),-70.4% (active),-26.1% (active),9.07% (active),–
Cc1cc(C)c(O)c(CNCCCNCc2cc(C)cc(C)c2O)c1,87.8%,15.3%,-65.9% (active),35.8%,47.9%,74.7%,30.3%,-11.8% (active),4.87% (active),-65.8% (active),34.9%,70.9%,59.6%,68.9%,51.3%,64.8%,61.9%,12.6%,39.8%,62.4%
COc1ccc2nc3cc(Cl)ccc3c(Nc3ccc(O)c(CN4CCCC4)c3)c2c1,-9.64% (active),-6.52% (active),-86.6% (active),11.7%,-84% (active),38.5%,8.91% (active),-87.4% (active),-81.1% (active),-83.2% (active),0.129% (active),-22.8% (active),31.5%,62.5%,0.559% (active),24.2%,41.1%,51.9%,-68.6% (active),82.9%
CCOc1cccc2c(NC(C)CCCN(CC)CC)c(C)cnc12 (stereo not drawn),110%,101%,116%,78.7%,102%,87.6%,109%,102%,108%,104%,99.1%,85.1%,67.9%,102%,103%,85.9%,108%,108%,90.2%,126%
C#CCNC(=O)CC[C@]1(C)[C@H]2CC[C@@H]3[C@@H]([C@@](C)(O)CCC=C(C)C)CC[C@@]3(C)[C@]2(C)CC[C@H]1C(=C)C,52.7% [100 µM],5.99% [100 µM] (active),-73.6% [100 µM] (active),-24.5% [100 µM] (active),30.6% [100 µM],-28.8% [100 µM] (active),49% [100 µM],-81% [100 µM] (active),61.5% [100 µM],53.1% [100 µM],67.3% [100 µM],-30.8% [100 µM] (active),-19% [100 µM] (active),60.9% [100 µM],-71.4% [100 µM] (active),20.5% [100 µM],9.4% [100 µM] (active),34% [100 µM],-67.7% [100 µM] (active),54.1% [100 µM]
COc1ccc(C(=O)CSc2nccc(Nc3ccc(C(=O)O)cc3)n2)cc1,107%,115%,93%,102%,99%,96.6%,104%,99.9%,96.6%,92.1%,100%,104%,102%,101%,98%,102%,93.6%,89.7%,101%,100%
CC(C)=CC/C=C(/C)[C@H]1CC[C@]2(C)[C@@H]1CC[C@@H]1[C@@]3(C)CCC(=O)NC(C)(C)[C@@H]3CC[C@]12C,12.2% [100 µM],6.71% [100 µM] (active),-85.2% [100 µM] (active),-35.9% [100 µM] (active),-72.3% [100 µM] (active),10.9% [100 µM],-22.5% [100 µM] (active),-92.2% [100 µM] (active),14.8% [100 µM],15.7% [100 µM],11.7% [100 µM],-0.044% [100 µM] (active),19.7% [100 µM],24.9% [100 µM],-67% [100 µM] (active),16.5% [100 µM],-93.5% [100 µM] (active),-24.4% [100 µM] (active),-90.1% [100 µM] (active),-77.3% [100 µM] (active)
C=C(C)[C@@H]1CC[C@]2(C(=O)NCCNCCNCCN)CC[C@]3(C)[C@H](CC[C@@H]4[C@@]5(C)CCC(=O)C(C)(C)[C@@H]5CC[C@]43C)[C@@H]12,-56.7% [100 µM] (active),-17% [100 µM] (active),-72.8% [100 µM] (active),-92.4% [100 µM] (active),-71.9% [100 µM] (active),-38.7% [100 µM] (active),-54.5% [100 µM] (active),-92.7% [100 µM] (active),-10.7% [100 µM] (active),-62.8% [100 µM] (active),-36.6% [100 µM] (active),-77.4% [100 µM] (active),-41.5% [100 µM] (active),-78.5% [100 µM] (active),-81.8% [100 µM] (active),-24.6% [100 µM] (active),-86.2% [100 µM] (active),-77.9% [100 µM] (active),-68.2% [100 µM] (active),-73.9% [100 µM] (active)
Cc1ccc(N)c(O)c1,115%,94.3%,72.4%,81.7%,82.1%,103%,121%,99.1%,80.6%,85.6%,83.8%,95.8%,32.7%,102%,92.7%,75.8%,96.1%,101%,86.6%,103%
